The structures appear in SMILES notation. Compounds without any hit were thinned out: in the full panel of roughly 83,000, 20% have a hit.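 Activity criterion: percent growth below 10, measured after cells in 96-well plates were exposed to a single compound concentration for 48 hours.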 The source made the active and inactive calls.

The test system of the first test is HOP-62 NSCLC. The experiment in a line: NCI-60 one-dose screen, 48 h (100 = growth as untreated, 0 = no growth, -100 = all killed). The settings on record: 10 µM unless noted.
As to `N#C/C(=C\c1c(-c2ccccc2)[nH]c2ccccc12)C(=O)c1ccccc1`, the growth was 43% (inactive).
The same measure, in the same setting: next, `CCN(CC)c1cc(C)c2cc(NC(=O)c3cccc(OC)c3)ccc2n1`: 107% (inactive).
Take `COc1nc2c(c(=O)n1C)N=C1c3ccccc3C(=O)C1C(c1ccccc1)N2` (stereo not drawn): the growth was 86.9% (inactive).
Regarding `CCOc1ccccc1CN1CCc2nc3cc(C(C)(C)C)[nH]n3c(=O)c2C1`, the growth is 99.6% (inactive).
On the same count and under the same terms, next, `COc1ccc(-n2c(C(O)c3ccccc3)n[nH]c2=S)cc1` (stereo not drawn): 92.5% (inactive); `CC(=O)n1cc(-c2c[nH]c3ccccc23)c(-c2ccc(Cl)cc2)n1`: 66.3% (inactive).
In the case of `N#CC(C#N)=Cc1c(-c2ccccc2)[nH]c2ccccc12`, the growth was 35.6% (inactive).
Regarding `Nc1ccc(C2c3ccccc3Oc3ccccc32)cc1`, the growth was 91.8% (inactive).
As for `COc1cc(C#N)cc2[nH]c(=O)oc12`, the growth is 103% (inactive).

The test system of another test is NCI-H460 lung. Described as above. Particulars: 10 µM unless noted.
For the compound `OC(c1ccccc1)c1nnc(SCc2ccccc2)n1Cc1ccccc1` (stereo not drawn), the growth is 106% (inactive).
On to `COc1ccc(/C=C2\SC(=Nc3ccccc3)NC2=O)cc1`, for which the growth is -79.4% (active).
`COc1ccc(-n2c(C(O)c3ccccc3)nn(CN3CCOCC3)c2=S)cc1` (stereo not drawn): the growth was 111% (inactive).
On to `CN(O)c1nc(N(C)O)nc(N2CCOCC2)n1`, for which the growth is 8.62% (active).
Turning to `O=C(NC(=S)Nc1cccc(NC(=S)NC(=O)c2ccccc2)c1)c1ccccc1`, the growth was 46.4% (inactive).
Turning to `Cn1c2c(c(=O)[nH]c1=O)NC1=C(C(=O)c3ccccc31)C1(C=C(O)c3ccccc31)N2` (stereo not drawn), the growth is 111% (inactive).
Same read-out and setting: for `Nc1nc(Nc2cccc(F)c2)nc2ccccc12` the value was 31.6% (inactive); for `COc1cc(OC)cc(N2C(=O)N(Cc3ccc(C(C)(C)C)cc3)c3ccccc3S2(=O)=O)c1`, 93.9% (inactive); for `CC/C=C\C[C@H](O)C/C=C1/C(=O)C=C[C@@H]1C/C=C\CCCC(=O)OCCS(=O)(=O)c1ccccc1`, 42% (inactive).
Regarding `COc1ccc(C2Nc3ncnc(N)c3N=C3c4ccccc4C(=O)C32)cc1` (stereo not drawn), the growth is 104% (inactive).
For the compound `O=CCCCC(O)C=O` (stereo not drawn), the growth is 101% (inactive).
For the compound `COC(=O)/C(=C\c1c(-c2ccccc2)[nH]c2ccccc12)S(C)(=O)=O`, the growth was 12.5% (inactive).
Take `COc1ccc(-c2nsc3c2NC(=O)CC3c2ccsc2)cc1` (stereo not drawn): the growth is 6.14% (active).
For `FC(F)(F)c1cccc(Nc2nc(-c3ccccc3)nc3ncccc23)c1`, the growth is 20.9% (inactive).
In the case of `COC(=O)/C(=C\c1c(C)[nH]c2ccccc12)S(=O)(=O)c1ccccc1`, the growth is -7.04% (active).
As for `O=Nc1c(O)ccc2ccccc12.O=Nc1c(O)ccc2ccccc12.O=Nc1c([O-])ccc2ccccc12.[Fe+3]`, the growth was 105% (inactive).
As to `COc1cccc(C(=O)Cn2cc(/C=C(\C#N)S(=O)(=O)c3ccccc3)c3ccccc32)c1`, the growth was 57.5% (inactive).
On to `CC(=O)O[C@@H]1/C=C/C(=O)N[C@@H](C)CCC/C=C/[C@@H]2CCC[C@H]21`, for which the growth was 107% (inactive).
In the case of `CC(C)(C)c1ccc(C2CC(=O)C3=C(C2)Nc2ccccc2N(C(=O)c2ccccc2Cl)C3c2ccc(F)cc2)cc1` (stereo not drawn), the growth is -0.748% (active).
On the same count and under the same terms, for `O=C1/C=C/[C@@H](O)[C@@H]2C[C@@H](O)C[C@H]2/C=C/CCCCO1` the value was 7.12% (active); for `CN1CCN(c2nc(Nc3ccc(O)cc3)nc3ccccc23)CC1`, 13.9% (inactive).
Consider `O=C(NN1C(=O)CSC1c1ccc(Cl)cc1)c1[nH]c2ccc(F)cc2c1-c1ccccc1` (stereo not drawn), for which the growth is 5.13% (active).
Turning to `CSc1nc2c(c(=O)n1C)N=C1c3ccccc3C(=O)C1C(c1ccccc1)N2` (stereo not drawn), the growth was 76.2% (inactive).
`CCCC(=O)CC(C)=O.CCCC(=O)CC(C)=O.[Cu]`: the growth was 107% (inactive).
Consider `N#C/C(=C\c1c(-c2ccccc2)[nH]c2ccccc12)S(=O)(=O)c1ccccc1`, for which the growth is 16.1% (inactive).
On the same count and under the same terms, next, `O=C(Nc1ccc(Cl)cc1)c1cc2ccccc2cc1OP(=O)(O)O`: 14.2% (inactive); `COc1ccc(/C=C2\N=C(c3ccccc3)N(c3ccc(-c4nc5ccc(C)cc5s4)cc3)C2=O)cc1`: 89.6% (inactive); `CSc1nc2c(c(=O)[nH]1)N=C1c3ccccc3C(=O)C1C(c1ccccc1)N2` (stereo not drawn): 12.3% (inactive).
Regarding `CCOC(=O)c1c(Cl)c2c(n1Cc1ccccc1)-c1oncc1CCC2`, the growth is 81% (inactive).
Regarding `COc1cc([C@@H]2NC(=O)NC(C)=C2C(=O)Nc2nc(-c3ccc(Cl)cc3)cs2)ccc1O`, the growth is 102% (inactive).
As to `N#C/C(=C\c1c(-c2ccccc2)[nH]c2ccccc12)C(=O)c1ccccc1`, the growth is 18.9% (inactive).
In the case of `CCN(CC)c1cc(C)c2cc(NC(=O)c3cccc(OC)c3)ccc2n1`, the growth is 57.1% (inactive).
On to `COc1nc2c(c(=O)n1C)N=C1c3ccccc3C(=O)C1C(c1ccccc1)N2` (stereo not drawn), for which the growth is 103% (inactive).
Still for that read-out and setting: for `CCOc1ccccc1CN1CCc2nc3cc(C(C)(C)C)[nH]n3c(=O)c2C1` the value was 107% (inactive); for `COc1ccc(-n2c(C(O)c3ccccc3)n[nH]c2=S)cc1` (stereo not drawn), 108% (inactive); for `CC(=O)n1cc(-c2c[nH]c3ccccc23)c(-c2ccc(Cl)cc2)n1`, 82.3% (inactive).
As for `N#CC(C#N)=Cc1c(-c2ccccc2)[nH]c2ccccc12`, the growth was 16.9% (inactive).
Still for that read-out and setting: next, `Nc1ccc(C2c3ccccc3Oc3ccccc32)cc1`: 108% (inactive); `COc1cc(C#N)cc2[nH]c(=O)oc12`: 110% (inactive).
